Drawing on ChEMBL document CHEMBL1961873, “Compounds: GSK PKIS; Assays: Nanosyn kinase panel” (2012), this text covers inhibition for one compound.

Broadly, the inhibition is the percentage by which the read-out fell short of the control. Lower therefore signals little suppression.

The target of assay [1] is Protein kinase C gamma type (Homo sapiens) (UniProt P05129). Conditions: at 1 µM.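 Note: each value is an averaged percent inhibition of the enzyme.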
The target of assay [2] is T1, Protein kinase C iota type (Homo sapiens) (UniProt P41743).
T1 sequence (whole entry): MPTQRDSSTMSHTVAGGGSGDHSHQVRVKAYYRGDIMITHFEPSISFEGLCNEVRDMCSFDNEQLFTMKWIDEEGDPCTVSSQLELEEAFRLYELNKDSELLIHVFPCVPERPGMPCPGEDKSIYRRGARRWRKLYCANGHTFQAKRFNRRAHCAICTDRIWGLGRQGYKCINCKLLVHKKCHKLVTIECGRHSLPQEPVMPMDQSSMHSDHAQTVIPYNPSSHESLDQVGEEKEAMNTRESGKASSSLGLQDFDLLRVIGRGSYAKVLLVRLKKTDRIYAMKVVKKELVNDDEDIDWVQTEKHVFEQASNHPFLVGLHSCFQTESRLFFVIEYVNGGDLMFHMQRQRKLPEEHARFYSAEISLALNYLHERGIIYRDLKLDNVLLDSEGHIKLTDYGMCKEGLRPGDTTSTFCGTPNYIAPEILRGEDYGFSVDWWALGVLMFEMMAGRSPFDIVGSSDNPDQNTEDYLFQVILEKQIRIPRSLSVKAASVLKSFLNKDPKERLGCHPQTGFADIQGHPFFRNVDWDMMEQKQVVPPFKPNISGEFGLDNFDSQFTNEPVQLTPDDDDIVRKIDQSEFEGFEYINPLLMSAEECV
The conditions noted are these: at 0.1 µM.

Assay [3] has as its target T1, Protein kinase C iota type (Homo sapiens). Conditions: at 1 µM.
For assay [4], the target named is Protein kinase C theta type (Homo sapiens) (UniProt Q04759). The conditions noted are these: at 0.1 µM.
Assay [5] shares this target. Conditions: at 1 µM.
The target in assay [6] is Protein kinase C beta type (Homo sapiens) (UniProt P05771). Conditions: at 0.1 µM.
Assay [7] shares this target. Conditions: at 1 µM.
Assay [8] addresses T2, Serine/threonine-protein kinase D1 (Homo sapiens) (UniProt Q15139).
T2 sequence (whole entry): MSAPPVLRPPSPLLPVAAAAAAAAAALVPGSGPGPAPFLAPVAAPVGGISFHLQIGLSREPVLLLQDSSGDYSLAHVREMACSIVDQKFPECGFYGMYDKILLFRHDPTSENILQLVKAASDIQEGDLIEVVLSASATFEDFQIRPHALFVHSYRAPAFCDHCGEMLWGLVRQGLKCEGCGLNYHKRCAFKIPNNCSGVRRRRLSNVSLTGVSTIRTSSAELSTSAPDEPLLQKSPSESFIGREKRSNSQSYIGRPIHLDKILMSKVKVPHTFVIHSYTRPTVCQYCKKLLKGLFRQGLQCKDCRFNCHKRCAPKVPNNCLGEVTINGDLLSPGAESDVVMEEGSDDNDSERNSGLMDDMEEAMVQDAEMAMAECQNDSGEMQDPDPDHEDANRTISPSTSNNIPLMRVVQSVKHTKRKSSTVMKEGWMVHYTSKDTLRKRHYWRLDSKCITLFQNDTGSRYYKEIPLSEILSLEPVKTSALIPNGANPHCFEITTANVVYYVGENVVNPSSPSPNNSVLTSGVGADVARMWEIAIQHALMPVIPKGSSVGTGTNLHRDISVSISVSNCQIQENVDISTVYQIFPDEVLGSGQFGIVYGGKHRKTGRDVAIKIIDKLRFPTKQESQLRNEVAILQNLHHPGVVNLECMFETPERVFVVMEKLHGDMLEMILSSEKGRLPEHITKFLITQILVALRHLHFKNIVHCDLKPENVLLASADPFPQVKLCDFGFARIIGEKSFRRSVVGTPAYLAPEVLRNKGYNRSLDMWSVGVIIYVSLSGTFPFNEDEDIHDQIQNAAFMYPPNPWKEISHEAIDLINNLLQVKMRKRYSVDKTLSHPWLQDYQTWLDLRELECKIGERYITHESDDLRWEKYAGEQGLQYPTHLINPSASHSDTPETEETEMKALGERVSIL
Conditions: at 0.1 µM.

Assay [9] deals with T2, Serine/threonine-protein kinase D1 (Homo sapiens). Conditions: at 1 µM.
Assay [10] concerns the target T3, Serine/threonine-protein kinase D2 (Homo sapiens) (UniProt Q9BZL6).
T3 sequence (whole entry): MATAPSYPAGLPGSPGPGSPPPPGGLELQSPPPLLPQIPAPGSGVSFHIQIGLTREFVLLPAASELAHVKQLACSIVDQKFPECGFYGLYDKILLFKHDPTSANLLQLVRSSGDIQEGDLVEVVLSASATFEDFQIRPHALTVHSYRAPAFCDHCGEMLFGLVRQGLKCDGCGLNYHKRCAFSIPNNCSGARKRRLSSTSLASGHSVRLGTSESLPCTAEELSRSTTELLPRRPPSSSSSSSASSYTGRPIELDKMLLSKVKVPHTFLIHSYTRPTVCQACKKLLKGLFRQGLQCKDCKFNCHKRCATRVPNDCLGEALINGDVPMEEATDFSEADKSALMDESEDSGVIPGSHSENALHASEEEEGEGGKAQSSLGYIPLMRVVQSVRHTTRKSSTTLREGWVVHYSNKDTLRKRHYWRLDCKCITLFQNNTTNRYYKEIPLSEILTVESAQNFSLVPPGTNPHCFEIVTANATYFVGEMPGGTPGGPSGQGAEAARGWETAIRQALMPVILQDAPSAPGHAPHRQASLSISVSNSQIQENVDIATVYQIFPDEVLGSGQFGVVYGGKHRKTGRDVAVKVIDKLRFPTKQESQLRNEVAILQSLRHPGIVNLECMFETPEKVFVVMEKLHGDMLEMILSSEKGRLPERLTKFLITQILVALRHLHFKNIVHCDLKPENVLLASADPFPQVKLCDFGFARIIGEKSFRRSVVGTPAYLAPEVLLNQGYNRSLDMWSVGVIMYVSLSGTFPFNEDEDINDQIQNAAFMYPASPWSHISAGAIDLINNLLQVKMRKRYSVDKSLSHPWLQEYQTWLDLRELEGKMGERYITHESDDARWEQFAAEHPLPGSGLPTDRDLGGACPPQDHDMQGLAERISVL
Conditions: at 0.1 µM.

In assay [11] the target is T3, Serine/threonine-protein kinase D2 (Homo sapiens). Conditions: at 1 µM.
Assay [12] addresses T4, Serine/threonine-protein kinase D3 (Homo sapiens) (UniProt O94806).
T4 sequence (whole entry): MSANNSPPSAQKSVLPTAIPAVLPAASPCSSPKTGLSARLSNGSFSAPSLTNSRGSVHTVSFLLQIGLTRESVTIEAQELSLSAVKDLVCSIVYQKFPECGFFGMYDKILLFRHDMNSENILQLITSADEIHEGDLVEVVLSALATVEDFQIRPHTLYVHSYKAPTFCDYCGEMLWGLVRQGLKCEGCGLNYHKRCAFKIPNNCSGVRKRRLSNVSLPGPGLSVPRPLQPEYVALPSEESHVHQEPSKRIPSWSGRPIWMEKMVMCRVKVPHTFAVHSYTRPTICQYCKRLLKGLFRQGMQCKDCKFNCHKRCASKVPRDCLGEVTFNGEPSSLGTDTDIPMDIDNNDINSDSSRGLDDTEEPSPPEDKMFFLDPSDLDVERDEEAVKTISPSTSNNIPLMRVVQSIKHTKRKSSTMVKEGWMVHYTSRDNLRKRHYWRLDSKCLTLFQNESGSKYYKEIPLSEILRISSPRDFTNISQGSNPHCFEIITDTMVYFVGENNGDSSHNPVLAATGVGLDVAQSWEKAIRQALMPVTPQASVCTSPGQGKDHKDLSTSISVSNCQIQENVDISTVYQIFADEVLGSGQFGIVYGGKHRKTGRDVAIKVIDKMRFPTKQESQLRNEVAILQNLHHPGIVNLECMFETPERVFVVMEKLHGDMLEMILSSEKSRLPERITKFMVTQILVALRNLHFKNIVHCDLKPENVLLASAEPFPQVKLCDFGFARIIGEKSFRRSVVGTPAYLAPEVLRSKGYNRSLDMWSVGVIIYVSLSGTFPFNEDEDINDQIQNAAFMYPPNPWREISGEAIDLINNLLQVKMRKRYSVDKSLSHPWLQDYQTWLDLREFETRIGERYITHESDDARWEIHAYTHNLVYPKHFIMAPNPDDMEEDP
Conditions: at 0.1 µM.

For assay [13], the target named is T4, Serine/threonine-protein kinase D3 (Homo sapiens). The conditions noted are these: at 1 µM.
Assay [14] addresses T5, cGMP-dependent protein kinase 1 (Homo sapiens) (UniProt Q13976).
T5 sequence (whole entry): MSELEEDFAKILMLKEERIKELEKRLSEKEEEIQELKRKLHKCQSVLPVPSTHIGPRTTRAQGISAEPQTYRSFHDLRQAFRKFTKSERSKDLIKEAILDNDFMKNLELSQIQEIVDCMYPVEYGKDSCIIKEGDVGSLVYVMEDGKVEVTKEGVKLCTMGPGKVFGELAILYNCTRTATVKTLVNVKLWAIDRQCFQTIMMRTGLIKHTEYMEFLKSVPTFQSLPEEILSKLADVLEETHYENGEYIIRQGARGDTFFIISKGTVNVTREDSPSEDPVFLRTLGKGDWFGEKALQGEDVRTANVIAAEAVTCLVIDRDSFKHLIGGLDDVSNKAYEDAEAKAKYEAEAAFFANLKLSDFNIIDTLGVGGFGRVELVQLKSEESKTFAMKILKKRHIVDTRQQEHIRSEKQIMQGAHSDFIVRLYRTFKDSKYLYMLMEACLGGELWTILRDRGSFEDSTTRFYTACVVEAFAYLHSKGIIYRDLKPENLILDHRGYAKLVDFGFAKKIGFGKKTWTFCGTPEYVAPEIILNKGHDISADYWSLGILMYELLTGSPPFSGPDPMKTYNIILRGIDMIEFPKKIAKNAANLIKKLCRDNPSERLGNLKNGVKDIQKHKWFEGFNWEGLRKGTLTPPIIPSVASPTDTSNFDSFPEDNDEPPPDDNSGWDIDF
The conditions noted are these: at 0.1 µM.

The target of assay [15] is T5, cGMP-dependent protein kinase 1 (Homo sapiens). Conditions: at 1 µM.
Assay [16] concerns the target T6, cGMP-dependent protein kinase 2 (Homo sapiens) (UniProt Q13237).
T6 sequence (whole entry): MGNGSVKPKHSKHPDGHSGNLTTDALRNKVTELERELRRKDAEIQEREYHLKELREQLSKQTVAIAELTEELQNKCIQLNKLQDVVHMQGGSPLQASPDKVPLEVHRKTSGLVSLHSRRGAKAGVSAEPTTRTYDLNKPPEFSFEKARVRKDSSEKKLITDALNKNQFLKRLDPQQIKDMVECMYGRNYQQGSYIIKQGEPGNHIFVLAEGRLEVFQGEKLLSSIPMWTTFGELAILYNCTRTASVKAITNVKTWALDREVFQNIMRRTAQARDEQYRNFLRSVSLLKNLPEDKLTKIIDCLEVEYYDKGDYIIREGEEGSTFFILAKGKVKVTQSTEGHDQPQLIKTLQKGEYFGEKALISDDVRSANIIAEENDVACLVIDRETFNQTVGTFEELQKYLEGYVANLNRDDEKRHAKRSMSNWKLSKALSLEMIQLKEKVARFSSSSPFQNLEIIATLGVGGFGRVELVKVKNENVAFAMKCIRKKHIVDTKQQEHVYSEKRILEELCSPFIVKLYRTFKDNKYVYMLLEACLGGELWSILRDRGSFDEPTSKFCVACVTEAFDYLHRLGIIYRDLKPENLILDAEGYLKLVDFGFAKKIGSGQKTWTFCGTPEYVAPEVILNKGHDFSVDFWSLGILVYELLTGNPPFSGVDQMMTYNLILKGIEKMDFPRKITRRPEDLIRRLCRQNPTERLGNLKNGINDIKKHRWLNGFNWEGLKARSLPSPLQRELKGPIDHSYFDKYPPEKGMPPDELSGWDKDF
The conditions noted are these: at 0.1 µM.

The target in assay [17] is T6, cGMP-dependent protein kinase 2 (Homo sapiens). The conditions noted are these: at 1 µM.
Assay [18] deals with T7, cAMP-dependent protein kinase catalytic subunit PRKX (Homo sapiens) (UniProt P51817).
T7 sequence (whole entry): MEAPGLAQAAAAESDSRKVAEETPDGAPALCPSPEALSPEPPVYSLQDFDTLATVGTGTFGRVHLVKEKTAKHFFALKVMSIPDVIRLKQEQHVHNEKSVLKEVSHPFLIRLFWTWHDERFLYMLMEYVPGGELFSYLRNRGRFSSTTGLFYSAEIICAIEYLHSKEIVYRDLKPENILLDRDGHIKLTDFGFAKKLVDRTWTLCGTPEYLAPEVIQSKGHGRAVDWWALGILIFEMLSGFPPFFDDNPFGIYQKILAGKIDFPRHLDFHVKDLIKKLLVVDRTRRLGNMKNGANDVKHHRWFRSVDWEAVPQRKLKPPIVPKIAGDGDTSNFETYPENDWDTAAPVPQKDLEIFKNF
The conditions noted are these: at 0.1 µM.

In assay [19] the target is T7, cAMP-dependent protein kinase catalytic subunit PRKX (Homo sapiens). The conditions noted are these: at 1 µM.
In assay [20] the target is Rho-associated protein kinase 1 (Homo sapiens) (UniProt Q13464). The conditions noted are these: at 0.1 µM.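 Note: values are mean percent inhibition of ROCK1.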
Rho-associated protein kinase 1 (Homo sapiens), sequence (Q13464 2-1354 limits assumed): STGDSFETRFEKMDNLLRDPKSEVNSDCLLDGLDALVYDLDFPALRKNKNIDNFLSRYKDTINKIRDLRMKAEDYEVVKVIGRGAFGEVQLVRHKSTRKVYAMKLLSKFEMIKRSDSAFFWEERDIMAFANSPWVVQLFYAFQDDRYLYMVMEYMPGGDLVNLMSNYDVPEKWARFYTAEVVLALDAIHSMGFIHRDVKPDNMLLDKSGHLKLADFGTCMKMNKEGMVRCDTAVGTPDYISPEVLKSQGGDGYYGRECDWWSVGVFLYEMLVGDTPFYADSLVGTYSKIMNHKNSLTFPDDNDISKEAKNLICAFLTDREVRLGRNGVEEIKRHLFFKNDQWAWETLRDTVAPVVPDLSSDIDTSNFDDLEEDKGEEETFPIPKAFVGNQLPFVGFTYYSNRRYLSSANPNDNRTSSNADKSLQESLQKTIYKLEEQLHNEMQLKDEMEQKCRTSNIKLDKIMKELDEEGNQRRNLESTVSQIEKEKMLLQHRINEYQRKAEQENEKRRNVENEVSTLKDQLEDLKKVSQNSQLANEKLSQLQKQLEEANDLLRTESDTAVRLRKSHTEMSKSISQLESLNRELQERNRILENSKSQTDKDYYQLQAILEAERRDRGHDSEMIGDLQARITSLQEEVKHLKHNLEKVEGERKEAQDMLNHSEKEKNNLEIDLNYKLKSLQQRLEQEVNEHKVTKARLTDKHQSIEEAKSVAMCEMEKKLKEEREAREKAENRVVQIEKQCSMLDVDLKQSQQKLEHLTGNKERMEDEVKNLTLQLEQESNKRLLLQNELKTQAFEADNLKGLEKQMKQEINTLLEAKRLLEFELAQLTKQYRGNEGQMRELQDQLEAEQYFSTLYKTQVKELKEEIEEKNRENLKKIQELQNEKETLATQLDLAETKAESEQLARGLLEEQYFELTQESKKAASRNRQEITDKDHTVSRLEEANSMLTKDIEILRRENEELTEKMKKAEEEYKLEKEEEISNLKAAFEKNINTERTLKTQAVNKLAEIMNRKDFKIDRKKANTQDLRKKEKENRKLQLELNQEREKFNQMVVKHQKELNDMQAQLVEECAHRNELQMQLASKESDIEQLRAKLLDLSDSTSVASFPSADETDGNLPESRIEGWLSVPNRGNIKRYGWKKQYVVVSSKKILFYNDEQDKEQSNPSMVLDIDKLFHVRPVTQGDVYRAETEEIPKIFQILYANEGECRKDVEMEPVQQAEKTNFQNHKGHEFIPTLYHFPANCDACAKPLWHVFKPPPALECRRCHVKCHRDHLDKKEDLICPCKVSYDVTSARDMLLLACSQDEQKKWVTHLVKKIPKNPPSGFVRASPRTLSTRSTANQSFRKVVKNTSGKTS

Protein kinase C theta type (Homo sapiens), sequence (Q04759 whole entry, looked up): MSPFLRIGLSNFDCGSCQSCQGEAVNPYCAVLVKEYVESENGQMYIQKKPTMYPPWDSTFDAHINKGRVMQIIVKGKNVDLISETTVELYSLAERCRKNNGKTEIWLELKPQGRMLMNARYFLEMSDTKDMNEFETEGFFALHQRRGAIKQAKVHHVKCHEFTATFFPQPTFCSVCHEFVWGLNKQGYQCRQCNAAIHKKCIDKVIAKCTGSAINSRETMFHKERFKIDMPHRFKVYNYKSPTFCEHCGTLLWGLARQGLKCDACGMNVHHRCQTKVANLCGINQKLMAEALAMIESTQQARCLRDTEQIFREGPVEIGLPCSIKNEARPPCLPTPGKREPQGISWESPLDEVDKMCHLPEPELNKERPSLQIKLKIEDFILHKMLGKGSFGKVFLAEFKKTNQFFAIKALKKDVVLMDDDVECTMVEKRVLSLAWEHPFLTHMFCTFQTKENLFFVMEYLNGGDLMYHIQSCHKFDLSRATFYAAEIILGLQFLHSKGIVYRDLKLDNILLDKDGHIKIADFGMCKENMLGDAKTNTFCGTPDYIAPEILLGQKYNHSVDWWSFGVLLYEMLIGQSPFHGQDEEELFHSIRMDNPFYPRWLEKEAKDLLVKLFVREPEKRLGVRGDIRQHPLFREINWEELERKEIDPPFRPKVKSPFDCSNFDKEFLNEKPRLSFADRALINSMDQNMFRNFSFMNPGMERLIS
Protein kinase C beta type (Homo sapiens), sequence (P05771 2-671 limits assumed): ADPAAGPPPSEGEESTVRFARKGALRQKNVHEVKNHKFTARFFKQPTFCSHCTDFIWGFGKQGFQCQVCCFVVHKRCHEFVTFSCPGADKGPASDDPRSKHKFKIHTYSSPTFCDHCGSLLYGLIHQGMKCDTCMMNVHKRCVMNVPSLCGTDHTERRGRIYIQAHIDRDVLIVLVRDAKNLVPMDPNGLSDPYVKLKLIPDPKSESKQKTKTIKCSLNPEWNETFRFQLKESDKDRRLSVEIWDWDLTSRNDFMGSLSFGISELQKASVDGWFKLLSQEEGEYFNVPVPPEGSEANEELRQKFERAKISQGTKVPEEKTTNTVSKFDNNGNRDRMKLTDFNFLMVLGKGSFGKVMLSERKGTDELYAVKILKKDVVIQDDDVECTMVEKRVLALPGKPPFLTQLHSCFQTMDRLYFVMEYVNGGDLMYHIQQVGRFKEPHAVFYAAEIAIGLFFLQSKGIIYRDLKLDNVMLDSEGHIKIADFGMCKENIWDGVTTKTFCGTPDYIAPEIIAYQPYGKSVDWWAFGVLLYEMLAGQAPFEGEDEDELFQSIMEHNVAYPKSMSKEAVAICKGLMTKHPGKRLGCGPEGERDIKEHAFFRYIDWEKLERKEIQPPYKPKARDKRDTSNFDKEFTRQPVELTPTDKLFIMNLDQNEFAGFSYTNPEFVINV

`O=C(Nc1n[nH]c2nc(-c3ccc(O)cc3)c(Br)cc12)C1CC1`: the inhibition in [1] was determined as 48.1%; in assay [2], 5.33%; in assay [3], 19.2%; in assay [4], 7.68%; in assay [5], 33.2%; in assay [6], 19%. For the same compound, the inhibition came to 57.6% in [7]; 4.47% in assay [8]; 7.7% in assay [9]; 6.19% in assay [10]; 5.92% in [11]; 5.64% in assay [12]. For the same compound, the inhibition turned out to be 6.49% in [13]; 3.5% in assay [14]; 6.22% in [15]; 5.14% in assay [16]; 27.8% in assay [17]; 3.04% in assay [18]. Also, the inhibition was 4.28% in assay [19] and 0.72% in assay [20].
